Reference: PubChem BioAssay AID2384 (Southern Research Specialized Biocontainment Screening …, 2010)
The whole screen tested about 2,300 compounds, of which about 1,100 (48%) were called active. How the calls were made is not given here. So high a share suggests a set chosen from earlier hits. Some of the results follow. Measured potencies and affinities stand elsewhere.

Test: S. typhi counter-screen signal inhibition – fluorescence, 4 h, counter-screen for PhoP regulon inhibitor project, dose response (AID 2384)
Conditions: S. typhi GFP reporter counter-screen; series mostly up to 150 µM; inhibition: at the top concentration

Compound | inhibition
CCN(CC)/C(N)=N/c1nc(C)cc(C)n1 | 19.2% (inactive)
Cc1cc(C)c2nc(/N=C(\N)NC(=O)c3ccccc3)nc(C)c2c1 | 2.46% (inactive)
COc1ccc(OC)c(NC(=O)CSc2nnc3ccc(-c4ccncc4)nn23)c1 | 9.2% (inactive)
O=C(NCc1ccccc1)N[C@@H](Cc1c[nH]c2ccccc12)C(=O)O | 8.61% (inactive)
O=c1ccn(CCc2c[nH]c3ccccc23)c2c1CCCC2 | -0.3% (inactive)
CN(C)C(=O)CC12CC3CC(C1)CC(CC(=O)N(C)C)(C3)C2 | 3.13% (inactive)
Cc1cc(Cl)ccc1OCC(=O)Nc1nc(-c2cccnc2)cs1 | -11.5% (inactive)
O=C(Cn1[nH]c(=O)c2ccccc2c1=O)Nc1ccc(-c2nnc3n2CCCCC3)cc1 | -15.2% (inactive)
CCOC(=O)C1CCCN(C/C(O)=C(\C#N)c2nc(-c3ccccc3)cs2)C1 (stereo unspecified) | 8.93% (inactive)
O=C1C2C3C=CC(CC3)C2C(=O)N1/N=C/c1ccc(O)cc1 (stereo unspecified) | -17.8% (inactive)
Cc1cccc(NC(=O)c2sc3nc(-c4ccccc4)cn3c2C)n1 | -13.9% (inactive)
O=C(Nc1ccc(N2CCOCC2)c(Cl)c1)c1ccc(-n2cnnc2)cc1 | -13.5% (inactive)
CCOC(=O)C1=C(C)NC(=O)NC1c1ccc(NC(C)=O)cc1 (stereo unspecified) | -8.05% (inactive)
CSC1=NC2(C)CCCCC2C12C=CC(=O)C=C2 (stereo unspecified) | -21.2% (inactive)
Nc1cncc(C(=O)O)c1 | -53% (inactive)
CC1CCCC(NC(=O)COC(=O)CCSc2ccccc2)C1C (stereo unspecified) | 11.9% (inactive)
Cc1cccc(NC(=O)CSc2nc3c([nH]c4ccccc43)c(=O)n2C)c1 | -5.51% (inactive)
CC(C)OCCCn1c(=S)[nH]c2cc3c(cc2c1=O)OCO3 | -4.16% (inactive)
CCS(=O)(=O)N1CCC(C(=O)NCc2cc(OC)ccc2OC)CC1 | -21.9% (inactive)
CC(C)c1ccc(N(C(=O)C(F)(F)F)C(C(=O)NC2CCCCC2)c2ccncc2)cc1 (stereo unspecified) | 9.6% (inactive)
COc1ccc(NC(=O)CCNS(=O)(=O)c2cccc3nonc23)cc1 | -8.45% (inactive)
COc1ccc(N2CCN(c3cc(C)c4ccc(O)cc4n3)CC2)cc1 | -1.1% (inactive)
N=c1ccccn1CC(O)COc1ccccc1 (stereo unspecified) | -25.8% (inactive)

Compound | inhibition
Clc1ccc2nc(N3CCCCC3)[nH]c2c1 | 21.9% (inactive)
CSc1nc2cc(Oc3cccc(Cl)c3Cl)c(Cl)cc2[nH]1 | 37.1% (inactive)
CC(=O)c1c(C)[nH]c(C(=O)CSc2nnc(-c3ccc(Cl)cc3)n2CC2CCCO2)c1C (stereo unspecified) | -16.2% (inactive)
O=C(NC(O)C(=O)c1ccccc1)c1ccc(F)cc1 (stereo unspecified) | -8% (inactive)
Clc1ccc2c(c1)c1cc(Cl)ccc1n2CN1CCOCC1 | 23.5% (inactive)
CC(C)C(NC(=O)c1ccc(Cl)cc1)C(=O)NCC1CCCO1 (stereo unspecified) | -23.1% (inactive)
CC(=O)N(CCC1(c2ccc(C)cc2)CCOC(C(C)C)C1)Cc1ccco1 (stereo unspecified) | 16.3% (inactive)
c1cc(N2CCCC2)ccc1C(c1nnnn1C1CCCCC1)N1CCOCC1 (stereo unspecified) | -9.47% (inactive)
O=C(NC(=S)Nc1ccc(S(=O)(=O)Nc2nccs2)cc1)c1cccnc1 | -25.2% (inactive)
COc1nccnc1NS(=O)(=O)c1ccc(NC(=S)NC(=O)c2cccnc2)cc1 | -19.3% (inactive)
C=C(C)COc1ccc2c(C)c(CCC(=O)NC3CC3)c(=O)oc2c1 | 9.62% (inactive)
O=C(c1ccccc1)N1CCN(c2ccc([N+](=O)[O-])c(NCc3ccco3)c2)CC1 | 12.7% (inactive)
O=C1C(Cl)=C(NCc2cccnc2)C(=O)c2ccccc21 | -10.2% (inactive)
CCCC(=O)Nc1c2c(nn1-c1ccc(C)cc1C)CSC2 | -2.67% (inactive)
NC(N)=NC(N)=Nc1cccc2ccccc12 | 17.7% (inactive)
Cc1c(C(=O)O)oc2c3c(ccc12)OCCO3 | 37% (inactive)
Cc1ccnc(NS(=O)(=O)c2ccc(N=CC3=C(O)CC(C)(C)CC3=O)cc2)n1 | -5.31% (inactive)
N#Cc1nc(Cc2ccccc2)oc1NCCN1CCOCC1 | 5.87% (inactive)
N#Cc1nc(Cc2cccc3ccccc23)oc1NCCCN1CCOCC1 | 33.6% (inactive)
CCCNC(=O)COc1ncnc2sc(C)c(C)c12 | -23.9% (inactive)
COc1ccc(-n2cnc3c(sc4nc(N5CCOCC5)c5c(c43)CCCC5)c2=O)cc1 | -10.8% (inactive)
Cc1cc(=O)oc2c(CN(C)Cc3ccccc3)c(O)ccc12 | 8.32% (inactive)
CC(C)(C)NC(=O)c1ccc2c3c(cccc13)CC2 | 11.2% (inactive)

Compound | inhibition
Cc1ccc(C(=O)N2C(=S)C(c3ccc(F)cc3)=NC23CCN(C)CC3)cc1 | 39.8% (inactive)
COC(=O)c1ccc(C)c(NC(=O)CN2C(=O)c3ccccc3S2(=O)=O)c1 | -9.18% (inactive)
CC(C)(C)Nc1nc(-c2ccccn2)nc2ccccc12 | 30.1% (inactive)
COC(=O)c1ccccc1NC(=O)CSc1ncn[nH]1 | 4.44% (inactive)
O=C1Nc2ccccc2C1=Nc1ccc(S(=O)(=O)Nc2nccs2)cc1 | -49.4% (inactive)
Cc1ccc(-c2nc(C(=O)NCCCN(C)C)cc3c2[nH]c2ccccc23)cc1 | 32.1% (inactive)
CCc1nc(C)ccc1OCC(=O)NCCCN(C)C | 16.7% (inactive)
Oc1ccc(C=Nc2ccc3ncccc3c2)c(O)c1 | 26.2% (inactive)
Cc1ccc(C2CC(=O)NC(SCCC(C)C)=C2C#N)cc1 (stereo unspecified) | -19.8% (inactive)
C=CCN1C(=O)C(O)(CC(=O)c2c(C)n[nH]c2C)c2cc(Br)ccc21 (stereo unspecified) | 7.21% (inactive)
Cc1cc[n+](CC(=O)c2ccc(NC(=O)c3ccccc3)cc2)cc1 | 29.7% (inactive)
CCc1ccc2c(c1)CCCN2C(=O)c1ccccc1C(=O)O | -19% (inactive)
COc1ccc2c(c1)cc1n2CCN=C1N | 23% (inactive)
COc1c(N2CCN(C(=S)NCc3ccccc3)C(C)C2)c(F)cc2c(=O)c(C(=O)O)cn(C3CC3)c12 (stereo unspecified) | 20.9% (inactive)
CCCC(=O)c1c(NC)cc(C)oc1=O | 26.1% (inactive)
Cc1c(-c2ccccc2)[n+](=O)c2c(n1[O-])CCCC2 | 14.9% (inactive)
O=C(Nc1ccc(F)cc1)C1CCC(CNc2c(N3CCCCC3)c(=O)c2=O)CC1 (stereo unspecified) | -9.7% (inactive)
Nc1nc(N2CCN(c3ccccn3)CC2)nc2ccccc12 | 3.48% (inactive)
Cc1ccc(Cn2c(=N)c(C(=O)NCCN3CCOCC3)cc3c(=O)n4ccccc4nc32)cc1 | 16.7% (inactive)
CCOc1ccccc1NC(=O)CSc1nc(N)c(C#N)cc1C#N | 4.14% (inactive)
CN1CCc2nc(SCC(=O)Nc3cccc(F)c3)c(C#N)c(-c3cccs3)c2C1 | -20.1% (inactive)
COCCn1c(SCC(=O)Nc2nnc(C)s2)nnc1-c1c[nH]c2ccccc12 | 15.5% (inactive)
N#CCCn1ncc2ccccc21 | -3.13% (inactive)

Compound | inhibition
C=CCOC(=O)C1=C(C)NC2(O)c3ccccc3C(=O)C12O (stereo unspecified) | -19.4% (inactive)
COC(=O)c1ccc(Cn2cnc3ccccc3c2=O)cc1 | 16.1% (inactive)
N#C/C(=C\c1ccc[nH]1)C(=O)NC1CC1 | 4.86% (inactive)
O=c1c2ccccc2nc2n1CCc1c-2[nH]c2ccccc12 | 2.11% (inactive)
CC1(C)Oc2ccc3ccc(=O)oc3c2/C(=C/NCCN/C=C2\C(=O)C(C)(C)Oc3ccc4ccc(=O)oc4c32)C1=O | 0.81% (inactive)
Cn1nnnc1SCC(=O)Nc1ccccc1-c1ccccc1 | 8.28% (inactive)
CC1CCN(C(=O)CSc2nnc(Cc3cc(=O)[nH]c(=O)[nH]3)n2-c2ccc(Cl)cc2)CC1 | -0.09% (inactive)
CCOC(=O)N1CCC(=NNc2ccnc3cc(Cl)ccc23)CC1 | 39.4% (inactive)
Cn1c(CCN2CCN(c3ccccn3)CC2)nc2cc(NC(=O)COc3ccccc3)ccc21 | 13.6% (inactive)
O=C(c1ccc2c(c1)[nH]c(=S)n1c3ccccc3nc21)N1CCN(c2cccc(Cl)c2)CC1 | 18.8% (inactive)
Cn1cnnc1SCC(=O)Nc1ccc2nc(SCc3ccccc3)sc2c1 | 13.9% (inactive)
C(=N\Nc1nc2ccccc2[nH]1)/c1ccc2ncccc2c1 | -2.51% (inactive)
COC(=O)CC1C(=O)NCCN1C(=O)CSc1nc2ccc([N+](=O)[O-])cc2s1 (stereo unspecified) | 16.1% (inactive)
O=C(CSc1ccccn1)N/N=C/c1c[nH]c2ccccc12 | 35.6% (inactive)
CCN1C(=O)N/C(=C/c2cc(C)n(Cc3ccccc3)c2C)C1=O | -15.1% (inactive)
Cc1cccc(OCC(=O)Nc2nonc2NC(=O)COc2cccc(C)c2)c1 | 13.2% (inactive)
CC(=O)Nc1ccc(NC(=O)CSc2ccc(-c3ccco3)nn2)cc1 | 1.22% (inactive)
O=C(c1cc2c(s1)-c1ccccc1S(=O)(=O)C2)N1CCN(Cc2ccccc2)CC1 | 0.12% (inactive)
CN1CCN(c2ccccc2NC(=O)c2sc3ccccc3c2Cl)CC1 | -21.8% (inactive)
Cc1cc(C=O)c(O)cc1O | 36.2% (inactive)
O=C(NCc1ccccc1)c1ccc(CNc2c(N3CCCC3)c(=O)c2=O)cc1 | -5.91% (inactive)
COc1ccc(NC(=O)Cn2c(=O)oc3cc(S(=O)(=O)N4CCCC4)ccc32)c(OC)c1 | -15.4% (inactive)
NC1=NC2(CCCCC2)n2c(nc3ccccc32)N1 | 34.6% (inactive)

Compound | inhibition
NC1=NC(c2cccc(O)c2)n2c(nc3ccccc32)N1 (stereo unspecified) | -22.2% (inactive)
CCOC(=O)c1cnn2c1[nH]c(=O)c1ccccc12 | -7.64% (inactive)
NC(=O)c1cc(S(=O)(=O)Nc2cccc(F)c2)co1 | 7.62% (inactive)
COC(=O)c1cc2nc(-c3ccccc3)cc(C)n2n1 | 1.02% (inactive)
CNc1ccc(SC#N)cc1 | 2.34% (inactive)
CCOC(=O)Cc1nn(C)c(=O)c2ccccc12 | -3.49% (inactive)
O=S1(=O)CC=C(CSc2nc3ccccc3[nH]2)C1 | -15.2% (inactive)
CC(=O)N1CSCC1C(=O)N1CCN(c2ccc(N3CCOCC3)nn2)CC1 (stereo unspecified) | -16.5% (inactive)
CCOC(=O)C(NC(C)=O)(Nc1cccc(F)c1)C(F)(F)F (stereo unspecified) | -29.5% (inactive)
O=C(NC1(C(F)(F)F)C(=O)Nc2c1c(=O)[nH]c(=O)n2-c1ccccc1)c1ccncc1 (stereo unspecified) | -4% (inactive)
C=CCn1c(C)c(C(C)=O)c(N2CCCC2)nc1=S | 11.6% (inactive)
NC(=O)CN1N=C(c2cc(Cl)sc2Cl)CSC1=O | 14.5% (inactive)
COCCN1CC(=O)N2C(c3cccc(OC)c3)c3[nH]c4ccccc4c3C[C@H]2C1=O (stereo partly specified) | -10.6% (inactive)
N=c1c(C(=O)NCC2CCCO2)cc2c(=O)n3ccccc3nc2n1Cc1ccc(Cl)cc1 (stereo unspecified) | 24.5% (inactive)
COc1ccc(C)cc1NC(=O)C1CCN(S(=O)(=O)c2c(C)noc2C)CC1 | 8.55% (inactive)
CCOc1ccccc1-c1cc(-c2ccccc2)nc2c1c(=O)n(C)c(=O)n2C | 2.64% (inactive)
COc1cccc(C(c2c(C)[nH]n(-c3ccccc3)c2=O)c2c(C)[nH]n(-c3ccccc3)c2=O)c1O | 14.5% (inactive)
O=C(NCc1ccco1)C1CCN(C(=O)c2cc3sccc3n2Cc2ccc(Cl)cc2)CC1 | 4.77% (inactive)
Nc1nc(SCC(=O)N2CCCC2)[nH]c(=O)c1NC(=O)c1cccs1 | 17.8% (inactive)
